USP28 block: inhibitors of human USP28 deubiquitinase; Q96RU2; purified USP28, Ub-rhodamine cleavage fluorescence, 30 min; inhibition, % at 25 µM; 47,000 compounds, 3% hits
USP17 block: human USP17-like deubiquitinase inhibition; A8MUK1; purified USP17, Ub-rhodamine cleavage fluorescence, 3 h; inhibition, % at 50 µM; 47,000 compounds, 6.5% hits
USP30 block: blocks human USP30 ubiquitin-rhodamine cleavage; purified USP30, Ub-rhodamine cleavage fluorescence; inhibition, % at 25 µM; 47,000 compounds, 5.3% hits
Target sequence (Q70CQ3 whole entry, looked up): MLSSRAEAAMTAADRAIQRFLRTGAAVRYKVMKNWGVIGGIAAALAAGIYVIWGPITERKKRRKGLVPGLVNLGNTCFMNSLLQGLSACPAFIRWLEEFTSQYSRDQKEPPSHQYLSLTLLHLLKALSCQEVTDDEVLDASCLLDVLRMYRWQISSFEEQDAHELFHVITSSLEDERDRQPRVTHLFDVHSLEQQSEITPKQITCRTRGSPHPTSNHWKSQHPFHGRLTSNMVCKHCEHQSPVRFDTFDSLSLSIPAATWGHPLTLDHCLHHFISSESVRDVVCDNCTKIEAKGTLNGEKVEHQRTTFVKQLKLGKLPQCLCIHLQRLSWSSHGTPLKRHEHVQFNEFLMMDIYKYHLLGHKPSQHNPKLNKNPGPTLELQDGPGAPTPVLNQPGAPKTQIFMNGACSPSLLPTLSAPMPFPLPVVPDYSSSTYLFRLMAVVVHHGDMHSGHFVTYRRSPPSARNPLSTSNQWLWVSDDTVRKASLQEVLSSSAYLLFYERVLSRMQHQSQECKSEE
OTUD3 inh: blocks human OTUD3 ubiquitin-rhodamine cleavage | 47,000 compounds, 0.7% hits | Q5T2D3 | purified OTUD3, Ub-rhodamine fluorescence, 2 h | inhibition, % at 25 µM
The depositor's hits bear a star. Shown are actives, neighbours in structure and some others; about 11% of the full set was active somewhere. No stated cut-off is given here; in the data, active means inhibition above about 30%; inactive means the rest.

Results for COc1c(C(=O)N2CCCC(c3[nH]nc4nccnc34)C2)cnc2cc(Cl)ccc12 (centres undefined) ?
USP28 block: -7; USP17 block: -4; USP30 block: -22; OTUD3 inh: 3

What do the screens show for `Cc1ccc(-c2cc(C(F)F)n3ncc(C(=O)Nc4ccc(O)cc4)c3n2)cc1`?
USP28 block: 6; USP17 block: 35*; USP30 block: 20; OTUD3 inh: 9

How did COc1ccc(NC(=O)c2cnn(-c3ccc(F)cc3)c2C)cc1 do in these assays?
USP28 block: 18; USP17 block: 19; USP30 block: -15; OTUD3 inh: 0

How did COC1=C(N)C(=O)c2nc(-c3nc(C(=O)O)c(C)c(-c4ccc(O)c(OC)c4O)c3N)ccc2C1=O do in these assays?
USP28 block: 31*; USP17 block: 46*; USP30 block: -172; OTUD3 inh: 14

What do the screens show for `CCOC(=O)c1cc2c(ccn2-c2ccc(F)cc2)n1CC(=O)N1CCN(C(=O)c2ccco2)CC1`?
USP28 block: 18; USP17 block: 36*; USP30 block: 45*; OTUD3 inh: 9

How did O=C(c1ccc2c(=O)n3c(nc2c1)CCCC3)N1CCC2(CC1)OCCO2 do in these assays?
USP28 block: 10; USP17 block: 10; USP30 block: 31*; OTUD3 inh: 10

Results for CCCCCCCCCCCC1=C(O)C(=O)C=C(O)C1=O ?
USP28 block: 98*; USP17 block: 100*; USP30 block: 97*; OTUD3 inh: 94*

What do the screens show for `Cn1c(=O)c(C(=O)Nc2ccc(Br)cc2F)nc2ccccc21`?
USP28 block: -5; USP17 block: 46*; USP30 block: 4; OTUD3 inh: -5

Results for O=C1CCCC[C@]2(CN(C(=O)c3ccc(-n4cccn4)nc3)C[C@H]2c2ccc(F)cc2)N1 ?
USP28 block: 10; USP17 block: -9; USP30 block: 33*; OTUD3 inh: 14

How did Cc1cc(-c2nccn2C)nc(C2CCCN2C(=O)Cc2c[nH]c3ccccc23)n1 (centres undefined) do in these assays?
USP28 block: -12; USP17 block: -14; USP30 block: -19; OTUD3 inh: -6

What do the screens show for `Cc1oc(C2CCN(C(=O)Nc3ccccc3)CC2)nc1C(=O)N1CCCC1`?
USP28 block: -1; USP17 block: -2; USP30 block: 9; OTUD3 inh: 2

Results for Cc1ccc(Cl)cc1NC(=O)c1ccn(COc2ccccc2F)n1 ?
USP28 block: 35*; USP17 block: 0; USP30 block: 0; OTUD3 inh: 5

Results for O=S(=O)(C1CC1)N1CC[C@@H]2[C@@H]1CCN2Cc1ccco1 ?
USP28 block: -7; USP17 block: -14; USP30 block: -10; OTUD3 inh: -10

How did COc1cccc2cc(C(=O)NCc3cnn4ccccc34)oc12 do in these assays?
USP28 block: -19; USP17 block: -3; USP30 block: -32; OTUD3 inh: -17

How did Cc1cccc(NC(=O)Cn2c(=O)c3c(C(=O)N4CCCCC4)cc(C)nc3n(C)c2=O)c1 do in these assays?
USP28 block: -1; USP17 block: -2; USP30 block: 1; OTUD3 inh: -12

How did COC(=O)c1ccc(CNC(=O)c2cc3ccccc3oc2=O)cc1 do in these assays?
USP17 block: 62*; OTUD3 inh: 2

How did Cc1c(C)n(C)c2ccc(C(=O)N3CCN(c4ccccn4)CC3)cc12 do in these assays?
USP28 block: -25; USP17 block: -18; USP30 block: -105; OTUD3 inh: -31

Results for O=S(=O)(c1ccccc1)N1CCN(c2cc(-c3cccnc3)[nH]n2)CC1 ?
USP28 block: 14; USP17 block: 28; USP30 block: 22; OTUD3 inh: 6

What do the screens show for `Cc1cc(C)c(-c2noc(C)n2)c(NC(=O)C2CCCCC2)n1`?
USP28 block: -13; USP17 block: -8; USP30 block: -9; OTUD3 inh: -8

Results for COc1ccccc1CNC(=O)CS(=O)Cc1nc(-c2ccccc2Cl)oc1C (centres undefined) ?
USP28 block: 6; USP17 block: 15; USP30 block: -90; OTUD3 inh: -6

What do the screens show for `CCc1cccc(NS(=O)(=O)c2cc3c4c(c2)CCN4C(=O)CC3)c1`?
USP28 block: 14; USP17 block: 0; USP30 block: 10; OTUD3 inh: 2

How did Cc1cnc(CN2CCCC(c3ccc4cn[nH]c4n3)C2)cn1 (centres undefined) do in these assays?
USP28 block: 0; USP17 block: -12; USP30 block: -2; OTUD3 inh: 47*

What do the screens show for `CC1(C)CS(=O)(=O)N(c2cccc(C(=O)Nc3ccc(Br)cc3)c2)C1=O`?
USP28 block: 12; USP17 block: 3; USP30 block: -19; OTUD3 inh: -8

What do the screens show for `Cc1ccc(C2c3c(-c4ccccc4O)n[nH]c3C(=O)N2Cc2ccco2)cc1` (centres undefined)?
USP28 block: 65*; USP17 block: 44*; USP30 block: 46*; OTUD3 inh: -3

How did Cn1ncc(Cl)c1C(=O)Nc1ccc2nc(NC(=O)C3CCCCC3)sc2c1 do in these assays?
USP28 block: 8; USP17 block: 38*; USP30 block: 12; OTUD3 inh: 7

How did CCOc1ccc(N(CC(=O)NC2CCCCC2)C(=O)CCC(=O)Nc2ccccn2)cc1 do in these assays?
USP28 block: 3; USP17 block: 3; USP30 block: 18; OTUD3 inh: 3

What do the screens show for `O=C1c2cccnc2C(Nc2ccccc2Cl)N1Cc1ccco1` (centres undefined)?
USP17 block: -6; OTUD3 inh: 5

How did O=C(Cn1ncc2c(N3CCCC3)ncnc21)Nc1ccc(F)cc1 do in these assays?
USP28 block: 10; USP17 block: 7; USP30 block: 2; OTUD3 inh: 5

How did Cc1ccccc1OCCC(=O)Nc1cccc(S(=O)(=O)Nc2ccccc2Cl)c1 do in these assays?
USP28 block: 29; USP17 block: 55*; USP30 block: 26; OTUD3 inh: 17

How did O=C(CCCC1=NS(=O)(=O)c2ccccc2N1)Nc1ccc(Cl)c(Cl)c1 do in these assays?
USP28 block: 13; USP17 block: 34*; USP30 block: 17; OTUD3 inh: 12

What do the screens show for `CCCc1noc(-c2ccnc(-n3ncc(C(=O)N4CCCCC4)c3C)c2)n1`?
USP28 block: 12; USP17 block: 10; USP30 block: 16; OTUD3 inh: 11

How did O=C(COc1ccc(Cl)cc1Cl)Nc1ccc2sccc2c1 do in these assays?
USP28 block: 0; USP17 block: 41*; USP30 block: 46*; OTUD3 inh: -3

Results for O=C(CSc1nnc(-c2ccncc2)n1Cc1ccccc1)c1ccc2[nH]c(O)cc2c1 ?
USP28 block: 27; USP17 block: 58*; USP30 block: -48; OTUD3 inh: -5

From PubChem
